# According to PubChem BioAssay (NCI):
# Where “and” joins values, the source holds several entries; their conditions need not be identical. Equal entries are not always repeated. About 83,000 compounds went through this panel and 20% of them were active in at least one assay; those are over-represented in the sample as a whole.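 Cell lines were cultured in 96-well plates, exposed to a single compound concentration, and assessed for percent growth 48 hours later.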 Calls of active or inactive are those of the source.
# Test system: PC-3 prostate
# Assay: NCI-60 one-dose screen, 48 h (100 = growth as untreated, 0 = no growth, -100 = all killed)
# Conditions: 10 µM
# Description: Growth inhibition of the PC-3 human tumor cell line is measured as a screen for anti-cancer activity. Cells are grown in 96 well plates and exposed to the test compound for 48 hours. Compounds are tested at a single concentration, which is 10^-5 M for most compounds. The reported endpoint is percent growth (GI% or GIPRCNT), where numbers from 0 - 100% represent growth inhibition, and numbers from -100% - 0 represent cell death. For example, a value of 40 represents 60% growth inhibition. A value of 0 means no net growth occurred over the course of the experiment. A value of -40 indicates 40% of cells at the beginning of the experiment died by the end of the experiment. A value of -100 means all cells are dead at the end of the experiment.
# NCI-60 Human Tumor Cell Lines Screen was performed using the standard one-dose NCI protocol, which is described in more detail at https://dtp.cancer.gov/discovery_development/nci-60/default.htm.
# Compounds with GIPRCNT values below 10 were considered active. Activity score was based on GIPRCNT using the following formula: […]
# Score is 0 for GIPRCNT values of 100 or above, 50 for GIPRCNT values of 0, and 100 for GIPRCNT values of -100.
row,Structure (SMILES),growth
1,O=C(O)CCCc1ccc(N(CCCl)CCCl)cc1,85.3% (inactive) and 64.5% (inactive)

# Same assay, conditions: 10 µM unless noted
row,Structure (SMILES),growth
1,COC[C@H]1OC(=O)c2coc3c2[C@@]1(C)C1=C(C3=O)[C@@H]2CCC(=O)[C@@]2(C)C[C@H]1OC(C)=O,25.1% (inactive)
2,CN(C)c1ccc([N+](=O)[O-])c([N+](=O)[O-])c1,105% (inactive) and 100% (inactive)
3,CC[C@H](C)[C@H](NC(=O)[C@H]1CCCCN1C)C(=O)N(C)[C@H](C(=O)NC12CC(C(=O)N[C@@H](Cc3ccccc3)C[C@H](C)C(=O)OC)(C1)C2)C(C)C,100% (inactive)
4,O=P(O)(Nc1ccccc1)Nc1ccccc1,91.5% (inactive)
5,C[C@]12CCc3sc(Nc4ccc(O)cc4)nc3C1=CC[C@@H]1[C@@H]2CC[C@]2(C)C(=O)CC[C@@H]12,39.1% (inactive)
6,O=C1CN2CCC1CC2,104% (inactive)
7,O=C=Nc1ccc(Br)cc1,78.8% (inactive)
8,O=NN(c1ccccc1)c1ccccc1,98% (inactive)
9,O=C(O)C(O)c1ccc(Cl)cc1 (stereo not given),92.7% (inactive) and 103% (inactive)
10,Cc1cc[c-]cc1.Fc1c[c-]c(-c2ccccn2)c(F)c1.[Pt+2].c1ccc([PH+](c2ccccc2)c2ccccn2)cc1,37.4% (inactive)
11,CN1CCN(c2ccc(Cl)cc2)CC1,107% (inactive)
12,O=S(=O)(c1ccc(O)cc1)c1ccccc1O,89% (inactive)
13,CCCCCCCCCCCCCCCC[N+](C)(C)C,-40.8% (active) and -32.8% (active)
14,N#CCc1ccc(CC#N)cc1,91.2% (inactive)
15,C[N+]1(C)CCCC1c1cccnc1 (stereo not given),97.6% (inactive)
16,O=C(O)C1C(C(=O)O)C2(Cl)C(Cl)=C(Cl)C1(Cl)C2(Cl)Cl (stereo not given),91.7% (inactive) and 101% (inactive)
17,CCCC1CCCCC12C(=O)NC(=O)NC2=O (stereo not given),104% (inactive) and 101% (inactive)
18,O=c1[nH]c(=O)n(Cl)c(=O)n1Cl,98.8% (inactive) and 98% (inactive)
19,COc1cc(/C=C\[N+](=O)[O-])ccc1OCc1ccccc1,23% (inactive)

row,Structure (SMILES),growth
1,C[C@]12CCc3sc(Nc4ccc(F)cc4F)nc3C1=CC[C@@H]1[C@@H]2CC[C@]2(C)C(=O)CC[C@@H]12,52.9% (inactive)
2,O=C(CCCN1CCC2(CC1)C(=O)NCN2c1ccccc1)c1ccc(F)cc1,106% (inactive) and 77.6% (inactive)
3,O=C(NC(Cl)=C(Cl)Cl)P(=O)(c1ccccc1)c1ccccc1,103% (inactive)
4,CN(C)c1ccc(N)cc1,81.3% (inactive) and 50.8% (inactive)
5,COc1ccc(CN)cc1OC,106% (inactive) and 93.5% (inactive)
6,c1ccc2c(c1)O[As](O[As]1Oc3ccccc3O1)O2,36.9% (inactive)
7,CC[C@H](C)[C@H](NC(=O)CN(C)C)C(=O)N(C)[C@H](C[C@@H](OC(C)=O)c1nc(C(=O)NC23CC(C(=O)OC)(C2)C3)cs1)C(C)C,25.8% (inactive)
8,Cc1ccc(P(=O)(O)O)cc1,107% (inactive)
9,C[C@]12CC[C@H](O)C[C@@H]1CC[C@@H]1[C@@H]2CC[C@]2(C)OC(=O)CC[C@@H]12,92.5% (inactive)
10,O=[N+]([O-])c1cc(Cl)c(Cl)cc1Cl,96.1% (inactive) and 102% (inactive)
11,CCN(CC)CCn1c(=O)n(C)c2ccccc21,96.8% (inactive)
12,Nc1ccc2c(c1)Cc1cc(N)ccc1-2,84.9% (inactive)
13,CC12CCC3C4CCC(=O)C=C4CCC3C1CC1CC(=O)OC12 (stereo not given),87.1% (inactive)
14,O=C(O)C(F)F,105% (inactive)
15,C[N+]1(CC#CC[N+]2(C)CCCC2)CCCC1,92.7% (inactive)
16,O=c1[nH]c(=O)[nH]c(=O)[nH]1,148% (inactive)
17,CC12CCC3C(CCC4CC(O)CCC43C)C1CCC2=O (stereo not given),99.6% (inactive)
18,CC(=O)Nc1nc2c(s1)C1=CC[C@H]3[C@@H]4CC[C@H](OC(C)=O)[C@@]4(C)CC[C@@H]3[C@@]1(C)CC2,59.2% (inactive)
19,C[C@]12CCC3[C@@H](C[C@@H]4SC(Nc5ccccc5)=N[C@@]45CC(=O)CC[C@]35C)[C@@H]1CCC2=O (stereo not given in full),-16.1% (active)

# Same assay, conditions: 75 µM
row,Structure (SMILES),growth
1,O=C(O)CCCc1ccc(N(CCCl)CCCl)cc1,45.3% (inactive)
